Shown are actives, neighbours in structure and some others; about 4.5% of the full set was active somewhere.
PrPC surface inh = reduces human prion protein on the cell surface; P04156; cell surface PrPC, TR-FRET read-out; inhibition, % at 13.8 µM; 0.43% of 370,000 active; in the data active means inhibition above about 24%; further: 0% = median of the test wells and 100% = reference compound wells
BJeLR lethal = kills HRASV12-expressing BJeLR cells; BJeLR (HRASV12) viability, CellTiter-Glo ATP luminescence, 48 h; inhibition, % (no concentration beside the values); 0.17% of 300,000 active; in the data active means inhibition above about 50%
PfHsp40 rescue = restores yeast growth despite PfHsp40 toxicity. 0.68% of 340,000 active. growth rescue, % at 12.5 µM. S. cerevisiae expressing PfHsp40, growth rescue, ATP luminescence; in the data active means growth rescue above about 28%, passing the limit was not always enough;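 further: yeast W303a lacking pdr1 and pdr3 grown in galactose medium; growth measured after three days at 30 °C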
GDH-TPI counter-1 = counter-screen for M. tuberculosis FBA inhibitors: GDH-TPI coupled enzymes; GDH-TPI coupled enzyme counterscreen, NADH absorbance; inhibition, % at 4.8 µM; 1.2% of 360,000 active; AID 588335; in the data active means inhibition above about 30%;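 further: 0% = DMSO wells and 100% = wells lacking the enzyme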
PrP 5UTR inh = suppresses PrP 5' UTR mRNA reporter expression | cell-based PrP 5' UTR mRNA reporter, plate reader | inhibition, % (no concentration beside the values) | 0.35% of 340,000 active; in the data active means inhibition above about 52%; further: 0 = median of the neutral control wells
FBA Mtb inh = inhibitors of M. tuberculosis fructose-bisphosphate aldolase; purified M. tuberculosis FBA, fluorescence read-out; inhibition, % at 1 µM; 2.3% of 360,000 active; AID 588726;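 further: 0% = vehicle and 100% = reference inhibitor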
Target sequence (P9WQA3 whole entry, looked up): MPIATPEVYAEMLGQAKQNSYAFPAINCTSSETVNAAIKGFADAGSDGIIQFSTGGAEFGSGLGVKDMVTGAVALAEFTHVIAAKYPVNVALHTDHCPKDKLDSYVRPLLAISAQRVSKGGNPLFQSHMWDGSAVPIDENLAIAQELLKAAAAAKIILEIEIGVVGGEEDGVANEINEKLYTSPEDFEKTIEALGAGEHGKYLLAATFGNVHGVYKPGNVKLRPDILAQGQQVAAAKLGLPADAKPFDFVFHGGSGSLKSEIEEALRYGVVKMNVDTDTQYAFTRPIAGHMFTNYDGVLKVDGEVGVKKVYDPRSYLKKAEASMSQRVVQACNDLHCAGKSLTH
Mtb FBA confirm = confirmation of M. tuberculosis fructose-bisphosphate aldolase inhibitors; 78% of 5,600 active; inhibition, % at 1 µM; purified M. tuberculosis FBA, fluorescence read-out; shares compounds with FBA Mtb inh;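 further: 0% = vehicle wells and 100% = reference inhibitor wells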
GDH-TPI counter-2 = GDH-TPI inhibition counter-screen for FBA inhibitors | shares compounds with FBA Mtb inh | GDH-TPI coupled enzyme counterscreen, fluorescence | 81% of 5,600 active | inhibition, % at 1 µM; in the data active means inhibition above about 10%
* marks the source's active call; other numbers are inactive results; ? = inconclusive; . = no result shown; + = active, no number. Unless noted, no stated cut-off is given here; in the data, active means inhibition above about 27%; inactive means the rest.

SMILES | PrPC surface inh | BJeLR lethal | PfHsp40 rescue | GDH-TPI counter-1 | PrP 5UTR inh | FBA Mtb inh | Mtb FBA confirm | GDH-TPI counter-2
CC(=O)N1CCN(C2=NC(=O)N(c3ccc(Br)cc3)C(=O)C2)CC1 | -4 | . | . | . | . | . | . | .
CCN(C(=S)Nc1cccc2ccccc12)c1ccccc1 | 8 | . | . | 13 | . | 30* | 58* | 43*
CCN(CC)C(=O)[C@H]1C[C@H](CC(=O)NC(C)(C)C)C(=O)N2CCc3c([nH]c4cc(-c5ccco5)ccc34)[C@]12C | 6 | . | 0 | 8 | -11 | 38* | + | 140*
Nc1nc2nc(-c3ccc(F)cc3)cc(C(F)(F)F)n2n1 | -5 | 0 | 0 | -7 | -25 | 41* | 50* | 40*
COc1ccc(CNc2ncnc3c2[nH]c2cc(OC)c(OC)cc23)cc1 | 8 | 10 | -2 | -9 | -27 | 46* | 106* | 92*
O=C(COC(=O)C12CC3CC(CC(Br)(C3)C1)C2)Nc1cccnc1Cl | -1 | -4 | 1 | 15 | -2 | 32* | 59* | 49*
COc1ccc(-c2oc3ccccc3c(=O)c2OCC(=O)O)cc1 | 2 | -4 | -2 | 35* | -14 | 98* | + | 163*
CCC(C)NC(=O)c1c(N)n(Cc2ccc3c(c2)OCO3)c2nc3ccccc3nc12 (stereo not given) | -3 | -14 | 1 | 20 | -5 | 20 | . | .
CCOC(=O)NN1C(=O)c2ccccc2NC1c1ccc(OC)cc1OC (stereo not given) | 6 | 2 | 0 | 3 | -20 | 42* | 180* | 144*
O=C(c1ccc2c3c(cccc13)CC2)C1CCCN(CC2CC2)C1 (stereo not given) | -5 | 4 | 1 | 8 | -12 | 33* | 6 | -2
COCCNC(=O)c1cn(C)c2ccc(S(=O)(=O)N3CCCC3)cc2c1=O | 1 | -3 | 0 | 10 | -12 | 0 | . | .
COc1ccccc1CNC(=O)c1ccccc1N | . | 1 | 1 | -8 | -11 | 54* | 60* | 51*
CC(C(=O)Nc1ccc(C#N)cc1)N(C)Cc1cccs1 (stereo not given) | -1 | 6 | 1 | -4 | -11 | 77* | 50* | 40*
CCCNC(=O)c1ccc(-c2nc3ccccc3s2)s1 | -38 | 1 | 1 | 32* | 10 | 48* | 100* | 66*
O=C1c2ccccc2NC(c2cccnc2)N1c1ccccc1F (stereo not given) | 2 | -3 | -1 | 1 | -36 | 71* | 3 | -2
O=C(Cn1c(=O)oc2ccccc21)N1CCN(c2ccc(N3CCOCC3)nn2)CC1 | -7 | 10 | -2 | 14 | -14 | 28* | 132* | 80*
COc1ccccc1-c1nc(C#N)c(N2CCc3ccccc3C2)o1 | 1 | -5 | 1 | 14 | -2 | 106* | -5 | -5
O=c1c2[nH]c3ccccc3c2ncn1CCC1=CCCCC1 | 0 | 4 | ? | 2 | -23 | 3 | . | .
COCCCn1c(C(=O)N2CCOCC2)cc2c(=O)n3cccc(C)c3nc21 | -7 | 5 | 0 | 18 | -23 | 72* | 55* | 43*
Cc1ccn2cc(-c3cccc(NC(=O)C(C)C)c3)nc2c1 | 4 | 3 | 2 | 10 | -41 | 40* | 113* | 87*
O=C(CNC(=O)c1ccccc1Br)N/N=C/c1cc(Br)ccc1O | 2 | 1 | 1 | 10 | 1 | 6 | . | .
Cc1cc(NC(=O)c2cn(C3CCCCC3)c(=O)c3c2c2ccccc2n3C)no1 | 1 | 0 | 0 | 4 | 0 | 2 | . | .
COc1ccc(N2CCN(c3oc(-c4ccccc4OC)nc3C#N)CC2)cc1 | . | -2 | 2 | 3 | -4 | 6 | . | .
CCOC(=O)CC[C@@]1(C(=O)OCC)C[C@@H](CC(=O)N2CCN(C(=O)c3ccco3)CC2)C(=O)N2CCCC=C21 | 3 | . | . | . | . | . | . | .
CCc1nc(C(N)=O)c2[nH]c(=O)n(-c3ccccc3F)c2n1 | -1 | 8 | 1 | 8 | -12 | 105* | 91* | 74*
SMILES | PrPC surface inh | BJeLR lethal | PfHsp40 rescue | GDH-TPI counter-1 | PrP 5UTR inh | FBA Mtb inh | Mtb FBA confirm | GDH-TPI counter-2
Cc1ccccc1Cn1cc(CN2[C@@H](C)COc3cc(Br)ccc3S2(=O)=O)nn1 | 5 | . | . | . | . | . | . | .
Cc1cc(C)c2c(n1)nn1c(C)c(CCC(=O)NCc3ccco3)c(C)nc21 | -5 | 8 | -1 | 2 | 1 | 30* | 71* | 48*
CCN(CC)c1ccc(C=Nn2c(C)nnc2C)cc1 | 4 | . | . | . | . | . | . | .
Cc1cccc(OCC(=O)Nc2ccc3c(C)cc(=O)oc3c2)c1 | 10 | 1 | 0 | 15 | -13 | 15 | . | .
Cc1ccc(N(CCC#N)C(=O)CSc2nnc3ccccn23)cc1 | 5 | . | 1 | 2 | -5 | 0 | . | .
Cc1ccc(-n2c(SCC(=O)N/N=C/C=C\c3ccco3)nnc2-c2ccccc2)cc1 | -1 | . | . | . | . | . | . | .
O=C(N/N=C/c1ccc(F)c(F)c1)c1cc2c(s1)-c1ccccc1CC2 | 3 | 0 | 1 | 13 | -26 | 3 | . | .
COC(=O)c1ccc(Cn2cc(Cl)cn2)o1 | -6 | -4 | 0 | 1 | -31 | -1 | . | .
C=CCn1c(=N)c(C#N)cc2c(=O)n3ccccc3nc21 | -32 | -2 | 0 | 2 | -17 | 51* | 128* | 111*
c1ccc(COn2c(-c3ccccc3)nc3c2CCc2nonc2-3)cc1 | -6 | -7 | 0 | 0 | -13 | 53* | 107* | 93*
Cc1ccc2nc(-c3ccc(NC(=O)CN4CCN(C(=O)c5ccco5)CC4)cc3)sc2c1 | 2 | 2 | -2 | 24 | -49 | 46* | + | +
COc1ccc2nc(N)sc2c1 | -3 | -10 | 0 | 2 | -3 | 4 | . | .
Cc1ccc(NC(=O)[C@@H]2CCCN2S(=O)(=O)c2cccc3cccnc23)c(C)c1 | 9 | . | . | . | . | . | . | .
O=C(Nc1nc(-c2ccc(S(=O)(=O)N3CCOCC3)cc2)cs1)c1ccccc1 | 4 | 19 | -1 | 12 | 7 | 0 | . | .
O=C1C(=C(O)c2ccccc2)C(=O)c2ccccc21 | -7 | -2 | -1 | 20 | -8 | -1 | . | .
Cc1ccc(-n2c(SCC(=O)Nc3ccc4c(c3)OCCO4)nnc2-c2cnccn2)cc1 | 3 | . | . | . | . | . | . | .
COCc1cccc(-c2csc(C(C)(NC(C)=O)c3ccc(OC)cc3)n2)c1 (stereo not given) | 1 | . | . | -2 | . | 0 | . | .
CCOc1ccc2[nH]cc(C(=O)NCCc3ccccc3)c(=O)c2c1 | 7 | 2 | 1 | 0 | -15 | 2 | . | .
Cc1ccccc1N(CC(=O)NCC1CCCO1)C(=O)C1(C)CC(=O)N=C2C=CC=CN21 (stereo not given) | 0 | 3 | 1 | -1 | -24 | 86* | 106* | 79*
CC(C)(C)NCc1cccn1-c1sc2c(c1C#N)CCCC2 | -1 | -17 | 2 | 12 | -9 | 76* | 66* | 52*
C=CCNC(=O)/C(C#N)=C/c1c(N2CCCCCC2)nc2ccccn2c1=O | -19 | 2 | 0 | 9 | 8 | 37* | 5 | -2
COc1nc(OC)nc(Oc2ccc(Cl)cc2[N+](=O)[O-])n1 | -10 | 0 | -2 | -4 | -21 | 0 | . | .
C[C@H](O)[C@@H]1CN2CCc3ccc(-c4ccc5c(c4)OCO5)cc3[C@@H]2C[C@@H]1N(C)C(=O)Nc1ccccc1 | -1 | . | . | . | . | . | . | .
